# Assay results as given in paper PMC5540273 (PLoS ONE, 2017).
# Tested on: PAK3
# Details: concentration: 1 μM,replicates: in singlicate; n = 1
# 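Further: KINOMEscan kinase panel screen.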
row,SMILES,%Inh [%]
1,COC(=O)Nc1nc2cc(Oc3ccc(NC(=O)Nc4cc(C(F)(F)F)ccc4Cl)cc3)ccc2[nH]1.Cl [GW697465],25
2,CS(=O)(=O)c1cccc(CNc2nc(Nc3ccc4c(c3)[C@@H]3C[C@@H]4CNC3=O)ncc2C(F)(F)F)c1,0
3,COc1cccc(C2=C(Nc3cccc(Cl)c3)C(=O)NC2=O)c1 [SB-341556],100
4,Cc1ccc2c(-c3ccnc(Nc4ccc(C(F)(F)F)cc4)n3)cnn2n1 [GW819776],18
5,CN1CCN(CCNc2nc3cc(Oc4ccc(NC(=O)Nc5cc(C(F)(F)F)ccc5F)cc4)ccc3[nH]2)CC1.Cl.Cl [GW768504],6
6,COc1cc2c(Nc3ccc(NC(=O)c4ccccc4)cc3)ncnc2cc1OCCCN1CCOCC1 [GSK301329],30
7,COc1cccc(OC)c1C(=O)Nc1cccc(-c2nn3ccccc3c2-c2ccnc(Nc3cccc(F)c3)n2)c1 [GSK361065],0
8,Cc1cccc(-c2nc(Nc3ccncc3)c3sccc3n2)n1 [GW869641],50
9,C[C@@H](Oc1cc(-n2cnc3cc(-c4cnn(C)c4)ccc32)sc1C(N)=O)c1ccccc1Cl [GSK580432],63
10,Cn1ccc2ncnc(Oc3ccc(NC(=O)Nc4cnn(C(C)(C)C)c4)c(Cl)c3)c21,45
11,Cn1ccc2ncnc(Oc3ccc(NC(=O)Nc4ccnc(C(F)(F)F)c4)c(Cl)c3)c21,100
12,C[C@@H](Oc1cc(-n2cnc3cc(-c4ccncc4)ccc32)sc1C(N)=O)c1ccccc1Cl [GSK479719],27
13,c1ccc(Oc2ccc(Nc3ccnc4ccc(-c5ccccn5)cc34)cc2)cc1 [GW407034],0
14,COC(=O)c1cccc(NC(=O)NC2CCN(c3ccnc(NCc4ccc(F)cc4)n3)CC2)c1 [GSK1379860],0
15,COc1cccc(CNC(=O)NC2CCN(c3ccnc(Nc4cc(OC)c(OC)c(OC)c4)n3)C2)c1 (stereo not shown) [GSK1379765],11
16,Cn1ccc2ncnc(Oc3ccc(NC(=O)Nc4cccc(C(F)(F)F)c4)c(Cl)c3)c21,21
17,O=C(NCC1CC1)c1ccc(-c2cc(C(=O)NC3CC3)ccc2F)cc1 [GW810445],12
18,O=c1[nH]cc(-c2ccc(O)cc2)c2sc(-c3ccncc3)cc12 [GSK1033723],11
19,Cn1ccc2ncnc(Oc3ccc(NC(=O)Nc4cncc(C(F)(F)F)c4)c(Cl)c3)c21,0

row,SMILES,%Inh [%]
1,Cc1ccc(Nc2ccnc(Nc3ccc4c(c3)CS(=O)(=O)C4)n2)cc1O.Cl [GW579362],20
2,N#Cc1cccc(C(=O)NC2CCN(c3ccnc(Nc4ccc(F)cc4)n3)C2)c1 (stereo not shown) [GSK1379708],0
3,C[C@@H]1CNc2c(sc3ccc4nc(-c5ccc(O)cc5)ccc4c23)C(=O)N1,0
4,C[C@@H]1CNc2c(sc3ccc4nc(-c5ccncc5)ccc4c23)C(=O)N1,9
5,Cl.Nc1n[nH]c2cc(-c3ccccn3)ccc12 [GSK2189892],0
6,CCNCC(Cc1ccccc1)NC(=O)c1cc(Br)c(-c2ccnc3[nH]ccc23)s1.Cl.Cl (stereo not shown) [GSK1383280],62
7,CN(c1ccc2c(c1)nc(NCc1ccc(F)cc1)n2C)c1ccnc(Nc2ccc(CS(C)(=O)=O)cc2)n1.Cl [GW813244],12
8,COc1cc2ncn(-c3cc(OCC4CCCCC4)c(C(N)=O)s3)c2cc1OC [GSK204559],18
9,O=C(Nc1ccc(Oc2ccc3nc(NC(=O)C4CC4)cn3n2)c(F)c1)c1cccn(-c2ccccc2)c1=O,0
10,Cl.Cl.NC[C@H](CC1CCCCC1)NC(=O)c1ccc(-c2ccnc3[nH]ccc23)s1 [GSK1581428],94.8
11,CSc1nccc(-c2c(-c3ccc(F)cc3)ncn2CCCN2CCOCC2)n1.Cl [SB-217146],0
12,CCOC(=O)N1CCC(n2cnc(-c3ccc(F)cc3)c2-c2ccnc(N)n2)CC1 [SB-219952],9
13,CS(=O)(=O)Nc1ccc(-c2ccnc3[nH]ccc23)cc1 [GSK993273],51
14,O=C(Nc1cccc(C(F)(F)F)c1)c1cccc(Oc2ccc3nccn3n2)c1,20
15,O=C(NOCC1CC1)c1cc(Br)c(F)c(F)c1Nc1ccc(I)cc1Cl,16
16,CC(C)c1nc(-c2cccc(NS(=O)(=O)c3ccccc3)c2)c(-c2ccnc(Nc3ccc4c(c3)CN(C)CC4)n2)s1 [GSK1649598],88
17,OCCn1cc(-c2cnc3nnn(Cc4ccc5ncccc5c4)c3n2)cn1,0
18,O=C(Nc1n[nH]c2cc(-c3ccco3)ccc12)C1CC1 [SB-737447],0
